Data: PubChem BioAssay (NCATS)
Inconclusive results are not listed. A call without a number means that no potency is given here. Activity calls are given as the source filed them. The call rests on the fitted dose curve; in most records, active means well fitted inhibition curve with a large enough effect; inconclusive means small, poorly fitted or top-dose-only effect; inactive means no such curve, though single readings can be large or run the other way.

Target: Protein phosphatase 1D (Homo sapiens) (UniProt O15297)
Sequence (O15297 whole entry, looked up): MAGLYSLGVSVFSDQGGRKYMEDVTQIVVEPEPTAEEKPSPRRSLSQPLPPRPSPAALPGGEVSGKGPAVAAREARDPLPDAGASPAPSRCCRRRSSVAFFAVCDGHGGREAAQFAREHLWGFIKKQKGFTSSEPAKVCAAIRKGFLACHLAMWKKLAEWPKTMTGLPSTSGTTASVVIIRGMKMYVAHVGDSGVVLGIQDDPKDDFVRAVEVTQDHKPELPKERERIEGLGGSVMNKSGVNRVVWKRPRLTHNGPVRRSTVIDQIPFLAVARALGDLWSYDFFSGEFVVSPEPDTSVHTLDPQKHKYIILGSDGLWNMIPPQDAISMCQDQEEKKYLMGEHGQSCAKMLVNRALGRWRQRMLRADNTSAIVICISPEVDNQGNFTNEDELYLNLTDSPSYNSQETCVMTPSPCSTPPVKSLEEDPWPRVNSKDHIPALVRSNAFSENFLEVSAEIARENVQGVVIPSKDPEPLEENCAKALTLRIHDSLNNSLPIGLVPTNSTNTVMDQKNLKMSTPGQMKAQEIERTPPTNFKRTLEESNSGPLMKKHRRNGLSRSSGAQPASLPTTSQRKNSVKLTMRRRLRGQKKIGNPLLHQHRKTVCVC
Assay: RapidFire Mass Spectrometry qHTS Assay for Modulators of WT P53-Induced Phosphatase 1 (WIP1) (AID 1347424)
Conditions: WIP1 dephosphorylation of phosphopeptide, RapidFire MS; series mostly up to 63 µM
Text: Assay Provider (PI): Nathan Coussens Ph. D.
National Center for Advancing Translational Sciences (NCATS), Rockville, MD
National Institute of Health (NIH), Bethesda, Maryland
WT P53-Induced Phosphatase 1 (WIP1) is a member of the magnesium-dependent serine/threonine protein phosphatase (PPM) family and is induced by P53 in response to DNA damage. In several human cancers, the WIP1 protein is overexpressed, which is generally associated with a worse prognosis. Although WIP1 is an attractive therapeutic target, no potent, selective, and bioactive small-molecule modulator with favorable pharmacokinetics has been reported. Phosphatase enzymes are among the most challenging targets for small molecules because of the difficulty of achieving both modulator selectivity and bioavailability. Another major obstacle has been the availability of robust and physiologically relevant phosphatase assays that are suitable for high-throughput screening.
Here, we describe two orthogonal biochemical WIP1 activity assays that utilize phosphopeptides from native WIP1 substrates. We optimized a RapidFire MS assay to quantify the enzymatically dephosphorylated peptide reaction product in a 384-well format. Additionally, a redshifted Rhodamine-PBP fluorescence assay was optimized in a 1,536-well format to enable real-time WIP1 activity measurements through the detection of the orthogonal reaction product, Pi. We validated these two optimized assays by quantitative high-throughput screening against the National Center for Advancing Translational Sciences (NCATS) Pharmaceutical Collection and used secondary assays to confirm and evaluate inhibitors identified in the primary screen.
SEQUENCE No. (e.g., 1, 2, 3, etc.); […] (e.g., Cells, Incubation, Reagent, etc.); VALUE; DESCRIPTION
1; Reagent; 50 uL; dispensed assay buffer: 0.1% formic acid in water (10 uL : 40 uL) solution in column 1
3; Library Compounds; 63 nL; library compounds in DMSO, columns 3-24
4; Control Compounds; 63 nL; DMSO in wells I-P, columns 1-2, GSK830371 (10 uM, final) in wells A-H, column 2
5; Time; 1 hr; incubation
6; Substrate; 2 uL; VEPPL-pS-QETFS (10 uM) in assay buffer, column 2-24
7; Time; 5 min; incubation
8; Reagent; 2 uL; 0.5% formic acid in water, columns 2-24
9; Reagent; 38 uL; VEPPL-S-QETF*S in 0.1% formic acid, columns 2-24
10; Detection; mass spec; RapidFire mass spectrometry
NOTES (numbers refer to sequence above)
1, 2, 6; dispensed reagent in White Nunc 384-well PP microplates (264573); assay buffer: 50 mM Tris-HCl pH 7.5, 30 mM MgCl2, 1 mM TCEP, 0.1 mM EGTA, 75 ug/mL BSA.
2, 6, 8, 9; Dispensed with BioRaptr (Beckman Coulter)
2, 6, 9; Final concentrations: 10 nM WIP1; 2 uM VEPPL-pS-QETFS; 1 uM VEFFL-S-QETF*S
3 & 4; Kalypsys Pintool transfer (Wako USA), Tip wash sequence: water, DMSO, methanol, 20 sec vacuum dry.
5 & 7; incubation at room temperature
10; RapidFire mass spectrometry read using the Agilent RapidFire 360 (Clausse, 2019)
Clausse V, et al. Physiologically relevant orthogonal assay for the discovery of small-molecule modulators of WIP1 […] in high-throughput screens. J Biol Chem. 2019, 294(46): 17654-17668. doi:10.1074/jbc.RA119.010201
Potency means the concentration at half of the fitted maximal effect.

SMILES	Potency
Cc1ccc(O)cc1	inactive
Cc1cccc(N(C)C(=S)Oc2ccc3c(c2)CCC3)c1	inactive
CCCN(CCC)C(=O)C(CCC(=O)OCCCN1CCN(CCOC(=O)Cc2c(C)n(C(=O)c3ccc(Cl)cc3)c3ccc(OC)cc23)CC1)NC(=O)c1ccccc1 (stereo not given)	inactive
CC(=O)OCC[N+](C)(C)C	inactive
CCOC(=O)C(=O)CCc1ccccc1	inactive
COC(=O)C1=C(C)NC(C)=C(C(=O)OCCc2ccc(N3CCN(C(c4ccccc4)c4ccccc4)CC3)cc2)C1c1cccc([N+](=O)[O-])c1 (stereo not given)	inactive
CC(C)(C)c1cc(C=O)cc(C(C)(C)C)c1O	inactive
O=C1CC2(CCCC2)CC(=O)N1CCNCC1COc2ccccc2O1 (stereo not given)	inactive
N=C(N)c1ccc(OCCCOc2ccc(C(=N)N)cc2)cc1	inactive
Oc1ccccc1	inactive
Nc1ncnc2nc[nH]c12	inactive
NS(=O)(=O)c1cc2c(cc1Cl)CN(C1CCCCC1)C2=O	inactive
N[C@@H](Cc1cc(I)c(O)c(I)c1)C(=O)O	20 µM (active)
Cc1cccc(OCC(O)CNC(C)(C)C)c1C (stereo not given)	inactive
C/C(=N\O)[C@@H](C)NCC(C)(C)CN[C@H](C)/C(C)=N/O	inactive
CN(CC1(C)CCCO1)S(=O)(=O)c1ccc(Cl)c(S(N)(=O)=O)c1 (stereo not given)	inactive
CC(=O)Oc1ccc(C2(c3ccc(OC(C)=O)cc3)Oc3ccccc3NC2=O)cc1	inactive
NS(=O)(=O)c1cc(C(=O)NN2C[C@H]3[C@H]4CCC(C4)[C@H]3C2)ccc1Cl	inactive
C1=CC2C3C=CC(C3)C2C1 (stereo not given)	inactive
Nc1cc(C(F)(F)F)ccc1S	inactive

SMILES	Potency
CSCC[C@H](NC(=O)[C@H](Cc1c[nH]c2ccccc12)NC(=O)CCNC(=O)OC(C)(C)C)C(=O)N[C@@H](CC(=O)O)C(=O)N[C@@H](Cc1ccccc1)C(N)=O	inactive
O=C(CCOCCOCCOCCOCCC(=O)Nc1c(I)cc(I)c(C(=O)O)c1I)Nc1c(I)cc(I)c(C(=O)O)c1I	inactive
CCOC(=O)C1=C(C)NC(C)=C(C(=O)OCC)C1c1ccccc1/C=C/C(=O)OC(C)(C)C	inactive
Cc1nc(C2CCCCC2)c(-c2ccc(S(N)(=O)=O)c(F)c2)o1	inactive
CCCOc1ccc2c(c1)CC[C@@H]1[C@@H]2CC[C@]2(C)C(OC)CC[C@@H]12 (stereo not given in full)	inactive
C[C@H]1C[C@H]2[C@@H]3CCC4=CC(=O)C=C[C@]4(C)[C@H]3C(=O)C[C@]2(C)[C@@]1(O)C(=O)CO	inactive
CCOc1c(N2CCOCC2)cnn(C)c1=O	inactive
Cc1c(C)c2c(c(C)c1OC(=O)CCC(=O)OCCO)CC[C@@](C)(CCC[C@H](C)CCC[C@H](C)CCCC(C)C)O2	inactive
CC1(C)O[C@@H]2C[C@H]3[C@@H]4CCC5=CC(=O)C=C[C@]5(C)[C@@]4(F)[C@@H](O)C[C@]3(C)[C@]2(C(=O)CO)O1	inactive
Cn1c(=O)c2c(ncn2CC(=O)O)n(C)c1=O	inactive
C[C@H]1NCc2cc(-c3ccc4c(=O)c(C(=O)O)cn(C5CC5)c4c3OC(F)F)ccc21	inactive
O=C1Cc2cc(Cl)ccc2N1	inactive
Cn1cc(S(C)=O)c(=O)c2ccc(F)cc21 (stereo not given)	inactive
CC[C@@]1(O)C(=O)OCc2c1cc1n(c2=O)Cc2c-1nc1ccccc1c2/C=N/OC(C)(C)C	inactive
O=C(O)[C@H](O)[C@@H](O)[C@H](O[C@@H]1O[C@H](CO)[C@H](O)[C@H](O)[C@H]1O)[C@H](O)CO	inactive
CCC(=O)Oc1ccc2c(c1)CC[C@@H]1[C@@H]2CC[C@@]2(C)[C@H]1C[C@@H](OC(=O)CC)[C@@H]2OC(=O)CC	inactive
COc1cc(/C=C/C(N)=O)cc(OC)c1OC	inactive
COc1ccc2c(c1)CCCC2=O	inactive
Cc1cc(OCCOCC[N+](C)(C)Cc2ccccc2)ccc1C(C)(C)CC(C)(C)C	inactive
O=C(CCCl)NCc1ccccc1	inactive
